This is part of a sample that, as a whole, favours compounds with a hit. Of some 79,000 tested, about 15% had one in any assay. A number with no mark means an inactive call. Calls of active or inactive are those of the source. Rule as the data show it: active = growth inhibition above about 70%; inactive = the rest.
Legend:
[1] = NCI Yeast Anticancer Drug Screen. Data for the wt1 strain (AID 149);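 also: 0% = growth of vehicle-treated wt1 cultures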; settings: S. cerevisiae wt1 strain (SPY 50644) growth inhibition, hits give high values
In short: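 Yeast wt1 strain exposed to compounds; growth inhibition measured relative to vehicle-treated controls.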

[2] = NCI Yeast Anticancer Drug Screen. Data for the rad50EPP+ strain (AID 151);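 also: 0% = growth of vehicle-treated control cultures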; settings: S. cerevisiae rad50 mutant strain, hits give high values
In short: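 Strain rad50EPP+; compound exposure; % growth inhibition vs vehicle.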

[3] = NCI Yeast Anticancer Drug Screen. Data for the rad50 strain (AID 155);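 also: 0% = growth of vehicle-only cultures of the same strain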; settings: S. cerevisiae rad50 strain growth inhibition, hits give high values
In short: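 Yeast carrying a defined DNA repair defect were exposed to test compounds, and growth was compared with vehicle-treated controls to give percent inhibition.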

[4] = NCI Yeast Anticancer Drug Screen. Data for the mec2-1 strain (AID 157); settings: S. cerevisiae mec2-1 strain, hits give high values
In short: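 Cells of the genetically defined mec2-1 yeast strain are incubated with test compound. Inhibition of growth is calculated against vehicle-treated controls.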

[5] = NCI Yeast Anticancer Drug Screen. Data for the rad14 strain (AID 159);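 also: 0% = growth of vehicle-treated control cultures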; settings: S. cerevisiae rad14 strain growth inhibition, hits give high values
In short: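 Yeast cells carrying a defined DNA-repair defect were exposed to compounds, and growth inhibition was calculated relative to vehicle-treated control cultures.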

[6] = NCI Yeast Anticancer Drug Screen. Data for the sgs1 mgt1 strain (AID 161);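 also: 0% = growth of cultures given vehicle only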; settings: S. cerevisiae sgs1 mgt1 strain, hits give high values
In short: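 Test agents were incubated with a DNA-repair-mutant yeast strain. Growth was then read and compared against vehicle-treated controls.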

[7] = NCI Yeast Anticancer Drug Screen. Data for the CLN2oe strain (AID 163);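 also: 0% = growth of vehicle-only control cultures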; settings: S. cerevisiae CLN2oe strain, hits give high values
In short: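 Strain altered in cell-cycle control, incubated with compound; growth compared to solvent-treated controls.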

[8] = NCI Yeast Anticancer Drug Screen. Data for the cln2 rad14 strain (AID 165);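 also: 0% = growth equal to vehicle treated cultures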; settings: S. cerevisiae cln2 rad14 strain, hits give high values
In short: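 The screen exposed genetically defined yeast (cln2 rad14) to test compounds and scored growth inhibition relative to vehicle-treated controls.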

[9] = NCI Yeast Anticancer Drug Screen. Data for the bub3 strain (AID 167); settings: S. cerevisiae bub3 mutant strain, hits give high values
In short: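 Compounds were applied to a genetically altered yeast strain carrying a cell-cycle control defect. Growth inhibition was scored against vehicle-treated controls.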

[10] = NCI Yeast Anticancer Drug Screen. Data for the wt2 strain (AID 169);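 also: 0% = growth of vehicle-treated yeast cultures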; settings: S. cerevisiae wt2 strain growth inhibition, hits give high values
In short: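 Steps: yeast strain treated with compound; growth recorded; inhibition calculated relative to cultures given vehicle alone.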

[11] = NCI Yeast Anticancer Drug Screen. Data for the mlh1 strain (AID 171);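 also: 0% = growth of vehicle-treated control cultures of the same strain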; settings: S. cerevisiae mlh1 strain growth inhibition, hits give high values
In short: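 Yeast screen: mutant strain plus compound, growth scored against vehicle control wells.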

[12] = NCI Yeast Anticancer Drug Screen. Data for the sgs1 strain (AID 173);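 also: 0% = growth of vehicle-only control cultures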; settings: S. cerevisiae sgs1 mutant, hits give high values
In short: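 Inhibition of yeast growth served as the measure. The mutant strain was treated with each compound, and growth was normalised to cultures receiving vehicle alone.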

[13] = NCI Yeast Anticancer Drug Screen. Data for the rad18 strain (AID 177); settings: S. cerevisiae rad18 mutant growth inhibition, hits give high values
In short: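 Inhibition values reflect reduced yeast growth compared with vehicle-treated controls, using a strain engineered with a DNA damage repair defect.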

[14] = at 5.0 µM (retest, dose inferred, filed as 0.5)
[15] = at 50.0 µM (retest, dose inferred, filed as 5.0)

Structure (SMILES): CC(=O)N1C(=O)/C(=C\C(=O)c2ccc(Cl)cc2)c2ccccc21
- growth inhibition ([1]; at 1.2 µM): 5%
- growth inhibition ([1]; at 3.7 µM): 7%
- growth inhibition ([1]; at 11.0 µM): 31%
- growth inhibition ([1]; at 33.0 µM): 79% (active)
- growth inhibition ([1]; at 100.0 µM): 94% (active)
- growth inhibition ([2]; at 1.2 µM): -2%
- growth inhibition ([2]; at 3.7 µM): 12%
- growth inhibition ([2]; at 11.0 µM): 22%
- growth inhibition ([2]; at 33.0 µM): 47%
- growth inhibition ([2]; at 100.0 µM): 72% (active)
- growth inhibition ([3]; at 1.2 µM): 11%
- growth inhibition ([3]; at 3.7 µM): 0%
- growth inhibition [3, 14]: 44%
- growth inhibition ([3]; at 11.0 µM): 51%
- growth inhibition ([3]; at 33.0 µM): 90% (active)
- growth inhibition [3, 15]: 96% (active)
- growth inhibition ([3]; at 50.0 µM): 76% (active)
- growth inhibition ([3]; at 100.0 µM): 92% (active)
- growth inhibition ([4]; at 1.2 µM): -3%
- growth inhibition ([4]; at 3.7 µM): -8%
- growth inhibition [4, 14]: 45%
- growth inhibition ([4]; at 11.0 µM): 17%
- growth inhibition ([4]; at 33.0 µM): 81% (active)
- growth inhibition [4, 15]: 98% (active)
- growth inhibition ([4]; at 50.0 µM): 87.4% (active)
- growth inhibition ([4]; at 100.0 µM): 91% (active)
- growth inhibition ([5]; at 1.2 µM): -16%
- growth inhibition ([5]; at 3.7 µM): -10%
- growth inhibition ([5]; at 11.0 µM): 8%
- growth inhibition ([5]; at 33.0 µM): 71% (active)
- growth inhibition ([5]; at 100.0 µM): 92% (active)
- growth inhibition [6, 14]: 41%
- growth inhibition [6, 15]: 96% (active)
- growth inhibition ([6]; at 50.0 µM): 86.3% (active)
- growth inhibition ([7]; at 1.2 µM): -38%
- growth inhibition ([7]; at 3.7 µM): -14%
- growth inhibition ([7]; at 11.0 µM): 2%
- growth inhibition ([7]; at 33.0 µM): 66%
- growth inhibition ([7]; at 100.0 µM): 90% (active)
- growth inhibition [8, 14]: 14%
- growth inhibition [8, 15]: 91% (active)
- growth inhibition ([8]; at 50.0 µM): 77.2% (active)
- growth inhibition ([9]; at 1.2 µM): 2%
- growth inhibition ([9]; at 3.7 µM): -23%
- growth inhibition [9, 14]: 13%
- growth inhibition ([9]; at 11.0 µM): -15%
- growth inhibition ([9]; at 33.0 µM): 81% (active)
- growth inhibition [9, 15]: 96% (active)
- growth inhibition ([9]; at 50.0 µM): 85.8% (active)
- growth inhibition ([9]; at 100.0 µM): 92% (active)
- growth inhibition ([10]; at 1.2 µM): 25%
- growth inhibition ([10]; at 3.7 µM): 52%
- growth inhibition ([10]; at 11.0 µM): 93% (active)
- growth inhibition ([10]; at 33.0 µM): 97% (active)
- growth inhibition ([10]; at 100.0 µM): 93% (active)
- growth inhibition ([11]; at 1.2 µM): -18%
- growth inhibition ([11]; at 3.7 µM): 2%
- growth inhibition ([11]; at 11.0 µM): 31%
- growth inhibition ([11]; at 33.0 µM): 78% (active)
- growth inhibition ([11]; at 100.0 µM): 92% (active)
- growth inhibition ([12]; at 1.2 µM): -15%
- growth inhibition ([12]; at 3.7 µM): 17%
- growth inhibition ([12]; at 11.0 µM): 49%
- growth inhibition ([12]; at 33.0 µM): 87% (active)
- growth inhibition ([12]; at 100.0 µM): 92% (active)
- growth inhibition ([13]; at 1.2 µM): 14%
- growth inhibition ([13]; at 3.7 µM): 32%
- growth inhibition ([13]; at 11.0 µM): 66%
- growth inhibition ([13]; at 33.0 µM): 92% (active)
- growth inhibition ([13]; at 100.0 µM): 92% (active)

Structure (SMILES): Nc1ccc2c(c1)sc1ccccc12
- growth inhibition ([1]; at 1.2 µM): -5%
- growth inhibition ([1]; at 3.7 µM): -7%
- growth inhibition ([1]; at 11.0 µM): -10%
- growth inhibition ([1]; at 33.0 µM): -11%
- growth inhibition ([1]; at 100.0 µM): 99% (active)
- growth inhibition ([2]; at 1.2 µM): 1%
- growth inhibition ([2]; at 3.7 µM): 13%
- growth inhibition ([2]; at 11.0 µM): 38%
- growth inhibition ([2]; at 33.0 µM): 89% (active)
- growth inhibition ([2]; at 100.0 µM): 98% (active)
- growth inhibition ([3]; at 1.2 µM): -20%
- growth inhibition ([3]; at 3.7 µM): -1%
- growth inhibition [3, 14]: -153%
- growth inhibition ([3]; at 11.0 µM): 9%
- growth inhibition ([3]; at 33.0 µM): 46%
- growth inhibition [3, 15]: 54%
- growth inhibition ([3]; at 50.0 µM): 85.4% (active)
- growth inhibition ([3]; at 100.0 µM): 99% (active)
- growth inhibition ([4]; at 1.2 µM): 1%
- growth inhibition ([4]; at 3.7 µM): 0%
- growth inhibition [4, 14]: -52%
- growth inhibition ([4]; at 11.0 µM): -6%
- growth inhibition ([4]; at 33.0 µM): 4%
- growth inhibition [4, 15]: -24%
- growth inhibition ([4]; at 50.0 µM): 33%
- growth inhibition ([4]; at 100.0 µM): 99% (active)
- growth inhibition ([5]; at 1.2 µM): -3%
- growth inhibition ([5]; at 3.7 µM): -6%
- growth inhibition ([5]; at 11.0 µM): -1%
- growth inhibition ([5]; at 33.0 µM): 15%
- growth inhibition ([5]; at 100.0 µM): 98% (active)
- growth inhibition [6, 14]: -68%
- growth inhibition [6, 15]: 40%
- growth inhibition ([6]; at 50.0 µM): 63.1%
- growth inhibition [8, 14]: -60%
- growth inhibition [8, 15]: -50%
- growth inhibition ([8]; at 50.0 µM): -13.4%
- growth inhibition ([9]; at 1.2 µM): -6%
- growth inhibition ([9]; at 3.7 µM): -4%
- growth inhibition [9, 14]: -59%
- growth inhibition ([9]; at 11.0 µM): 3%
- growth inhibition ([9]; at 33.0 µM): 18%
- growth inhibition [9, 15]: 40%
- growth inhibition ([9]; at 50.0 µM): 92.5% (active)
- growth inhibition ([9]; at 100.0 µM): 99% (active)
- growth inhibition ([10]; at 1.2 µM): -1%
- growth inhibition ([10]; at 3.7 µM): -2%
- growth inhibition ([10]; at 11.0 µM): -4%
- growth inhibition ([10]; at 33.0 µM): 0%
- growth inhibition ([10]; at 100.0 µM): 99% (active)
- growth inhibition ([11]; at 1.2 µM): 9%
- growth inhibition ([11]; at 3.7 µM): -4%
- growth inhibition ([11]; at 11.0 µM): -5%
- growth inhibition ([11]; at 33.0 µM): 21%
- growth inhibition ([11]; at 100.0 µM): 99% (active)
- growth inhibition ([12]; at 1.2 µM): -1%
- growth inhibition ([12]; at 3.7 µM): -1%
- growth inhibition ([12]; at 11.0 µM): -2%
- growth inhibition ([12]; at 33.0 µM): 46%
- growth inhibition ([12]; at 100.0 µM): 99% (active)
